{"source": "PubChem BioAssay (NCATS)", "note": "A number with no mark means an inactive call. The source made the active and inactive calls. Calls follow the shape of the dose curve; as a rule, active = well fitted curve in the direction sought with a large enough effect; inconclusive = small, poorly fitted or top-dose-only effect, or another doubt; inactive = no such curve, though single readings can be large or run the other way.", "data": [{"target": "Alpha-galactosidase (Coffea arabica) (UniProt Q42656)", "sequence (Q42656 whole entry, looked up)": "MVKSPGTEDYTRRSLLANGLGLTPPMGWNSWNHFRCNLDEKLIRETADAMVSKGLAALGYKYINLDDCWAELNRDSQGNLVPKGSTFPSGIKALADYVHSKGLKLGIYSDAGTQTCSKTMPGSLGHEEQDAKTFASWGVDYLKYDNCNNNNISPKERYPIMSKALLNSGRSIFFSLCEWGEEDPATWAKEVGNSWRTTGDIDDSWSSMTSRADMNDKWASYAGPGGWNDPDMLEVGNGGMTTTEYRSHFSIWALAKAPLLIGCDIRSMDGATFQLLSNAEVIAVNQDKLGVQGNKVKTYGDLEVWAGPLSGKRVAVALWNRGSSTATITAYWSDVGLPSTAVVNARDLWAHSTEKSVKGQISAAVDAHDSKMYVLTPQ", "assay": "Counterscreen for Glucocerebrosidase Inhibitors: qHTS Assay for Coffee Bean alpha-Galactosidase at pH 4.5 (AID 957)", "details": "purified coffee bean alpha-galactosidase, fluorogenic substrate; series mostly up to 76.9 µM; activity change, negative = inhibition: at the top concentration", "description": "NIH Chemical Genomics Center [NCGC]\nNIH Molecular Libraries Screening Centers Network [MLSCN]\nPI Name: Zheng, Wei [NIH]\nAlpha-galactosidase is a homodimeric glycoprotein that hydrolyzes the terminal alpha-galactosyl moieties from glycolipids and glycoproteins. Deficiency of this enzyme results in Fabry Disease with progressive accumulation of globotriaosylceramide and other glycosphingolipids in vascular endothelial cells that causes renal failure, myocardial infarction and stroke, and premature death in patients. It has reported that the improper folding and trafficking of alpha-galactosidase resulted from the genetic mutations may account for a significant numbers of Fabry patients. […] We optimized this coffee bean alpha-galactosidase assay in 1536-well plate format as a counter-screen assay for identifying the selective small molecule inhibitors of other lysosomal enzymes.\nNCGC Assay Protocol Summary:\nThis is a fluorogenic enzyme assay with 4-Methylumbelliferyl alpha-D-galactopyranoside as the substrate and green coffee bean […] (from Sigma-Aldrich) as the enzyme preparation. Upon the hydrolysis of this fluorogenic substrate, the resulting product, […]. 4-Methyllumbelliferone, can be excited at 365 nm and emits at 440 nm which can be detected by a standard fluorescence plate reader. Data were normalized to the controls for basal activity (without enzyme) and 100% activity (with enzyme). In the AC50 values were determined from concentration-response data modeled with the standard Hill equation.\nAssay buffer: 50 mM citric acid, 0.005% Tween-20, pH 4.5. (pH 5.9 is an optimal condition for this enzyme assay. This assay in pH 4.5 is used for comparison the inhibitor activities with the human alpha-galactosidase assay)\n1536-well assay protocol for the coffee bean alpha-galactosidase:\n(1) Add 2 ul/well of enzyme (2 nM final)\n(2) Add 23 nL compounds in DMSO solution. The final titration was 0.7 nM to 77 uM.\n(3) Add 1 ul of substrate (80 uM final)\n(4) Incubate at room temperature for 20 min.\n(5) Add 2 ul stop solution (1M NaOH and 1M Glycine mixture, pH 10)\n(6) Detect the assay plate in a ViewLux plate reader (PerkinElmer) with Ex=365 nm and Em=440nm.\nKeywords: Alpha-galactosidase, Fabry Disease, pharmacological chaperone, chaperone therapy, high throughput screening, alpha-galactosidase inhibitor, MLSMR, MLSCN, NIH Roadmap, qHTS and NCGC", "units": {"activity change, negative = inhibition": "%"}, "values": [{"smiles": "O=C(O)c1cc2cc(Cc3cccnc3)ccc2o1", "activity change, negative = inhibition": 2.19}, {"smiles": "O=Nc1c(-c2c(O)[nH]c3ccccc23)[nH]c2ccccc12", "activity change, negative = inhibition": -3.76}, {"smiles": "Nc1nc2ccc(Cl)cc2c2nc(-c3ccco3)nn12", "activity change, negative = inhibition": -2.42}, {"smiles": "CCCCCCCCCCCCCCC[C@H](O)[C@H](N)CO", "activity change, negative = inhibition": -0.966}, {"smiles": "Cn1c(=O)c2[nH]c(-c3ccccc3)nc2n(C)c1=O", "activity change, negative = inhibition": 1.53}, {"smiles": "CC(=O)N[C@@H](Cc1c[nH]c2ccccc12)C(=O)OCc1cc(C(F)(F)F)cc(C(F)(F)F)c1", "activity change, negative = inhibition": -4.36}, {"smiles": "NC[C@@H]1O[C@H](C23CC4CC(CC(C4)C2)C3)Cc2c1ccc(O)c2O", "activity change, negative = inhibition": 1.97}, {"smiles": "O=c1[nH]c2cc([N+](=O)[O-])c([N+](=O)[O-])cc2[nH]c1=O", "activity change, negative = inhibition": -4.62}, {"smiles": "N[C@@H](Cc1c[nH]c2ccccc12)C(=O)O", "activity change, negative = inhibition": -1.97}, {"smiles": "O=C(c1cc(O)c(O)c([N+](=O)[O-])c1)c1ccccc1F", "activity change, negative = inhibition": -8.48}, {"smiles": "O=C(CCc1ccc(O)cc1)c1c(O)cc(O)cc1O", "activity change, negative = inhibition": 0.742}, {"smiles": "C#CCn1c(=O)c2c(ncn2C)n(C)c1=O", "activity change, negative = inhibition": -0.974}, {"smiles": "NC(=O)C(=O)O", "activity change, negative = inhibition": 1.73}, {"smiles": "CCCC1O[C@@H]2C[C@H]3[C@@H]4CCC5=CC(=O)C=C[C@]5(C)[C@H]4[C@@H](O)C[C@]3(C)[C@]2(C(=O)CO)O1", "note": "(stereo not given in full)", "activity change, negative = inhibition": -2.67}, {"smiles": "O=[N+]([O-])c1cccc2c(Br)[nH]nc12", "activity change, negative = inhibition": -6.41}, {"smiles": "COc1ccc2c(c1)c(CC(=O)O)c(C)n2C(=O)c1ccccc1", "activity change, negative = inhibition": -1.88}, {"smiles": "CCCn1c(=O)c2[nH]c(C3CCCC3)nc2n(CCC)c1=O", "activity change, negative = inhibition": -1.37}, {"smiles": "CC(C)NC[C@@H](O)COc1cccc2ccccc12", "outcome": "inactive"}, {"smiles": "Cc1nc2c(OCc3ccccc3)cccn2c1CC#N", "activity change, negative = inhibition": 0.323}, {"smiles": "O=c1[nH]c(=O)c2nc3ccccc3nc2[nH]1", "activity change, negative = inhibition": -1.01}, {"smiles": "COc1ccc(/C=C/C(=O)Nc2ccccc2C(=O)O)cc1OC", "activity change, negative = inhibition": -7.5}, {"smiles": "N=C(N)SCCc1ccc(CCSC(=N)N)cc1", "activity change, negative = inhibition": -1.9}, {"smiles": "Fc1ccc(C(OCCCc2cnc[nH]2)c2ccc(F)cc2)cc1", "activity change, negative = inhibition": -7.78}, {"smiles": "CC(C)(C)c1o[nH]c(=O)c1C[C@H](N)C(=O)O", "activity change, negative = inhibition": 0.569}, {"smiles": "Oc1cc2c(cc1O)CN(C(=S)NCCc1ccc(Cl)cc1)CCC2", "activity change, negative = inhibition": -0.879}, {"smiles": "CN=C(N)NCCC[C@H](N)C(=O)O", "activity change, negative = inhibition": -2.2}, {"smiles": "Oc1ccc(Cn2cc[nH]c2=S)cc1", "activity change, negative = inhibition": 0.534}, {"smiles": "O=C(O)c1cc(=O)c2c(Cl)cc(Cl)cc2[nH]1", "activity change, negative = inhibition": -1.5}, {"smiles": "NC(N)=NC(N)=Nc1ccccc1", "activity change, negative = inhibition": 0.507}, {"smiles": "CC(C)NC[C@H](O)COc1ccc(CC(N)=O)cc1", "outcome": "inactive"}, {"smiles": "CCCc1c(OCCCOc2ccc(OCC(=O)O)cc2)ccc(C(C)=O)c1O", "activity change, negative = inhibition": -0.0507}, {"smiles": "Cn1cc(C2=C(c3ccc(Cl)cc3Cl)C(=O)NC2=O)c2ccccc21", "activity change, negative = inhibition": 1.64}, {"smiles": "CN1CCN(c2nc3cc(C(F)(F)F)ccc3n3cccc23)CC1", "activity change, negative = inhibition": -5.34}, {"smiles": "CN(C(=O)Cc1ccc(Cl)c(Cl)c1)[C@@H](CN1CCCC1)c1cccc(OCC(=O)O)c1", "activity change, negative = inhibition": -1.26}, {"smiles": "CSC(=N)N", "activity change, negative = inhibition": 1.8}, {"smiles": "CC(C)NC[C@H](O)c1ccc(O)c(O)c1", "outcome": "inactive"}, {"smiles": "COC(=O)c1c(C)[nH]c(C)c1C(=O)c1ccccc1Cc1ccccc1", "activity change, negative = inhibition": -2.13}, {"smiles": "CC1(C)CCC=[N+]1[O-]", "activity change, negative = inhibition": 3.34}, {"smiles": "NCCNS(=O)(=O)c1cccc2c(Cl)cccc12", "activity change, negative = inhibition": -0.0485}, {"smiles": "N#C/C(=C\\c1ccc(O)c(O)c1)C(=O)c1ccc(O)c(O)c1", "activity change, negative = inhibition": -3.61}]}]}
